High-throughput results as filed in PubChem BioAssay.
Sampled rows, rich in hits. Any-hit rate of the full collection: about 0.69%.
Tb PFK block: qHTS Assay to Find Inhibitors of T. brucei phosphofructokinase; 0.17% of 330,000 active; T. brucei PFK, ADP-Glo luminescence; ATP-dependent 6-phosphofructokinase (Trypanosoma brucei brucei), O15648; Potency, µM (highest dose often 57.5 µM), hits mostly inhibitors; also: nearly all actives have a fitted effect of over 60% in size
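ADP-Glo luminescence quantified ADP after 45 min at room temperature, with 1.25 nM T. brucei PFK, 0.1 mM ATP and 0.5 mM fructose-6-phosphate in pH 8.0 TEA buffer. qHTS titrations up to 57 µM; curves classified by quality.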
PKM2 act: qHTS Assay for Activators of Human Muscle isoform 2 Pyruvate Kinase; purified PKM2, Kinase-Glo ATP luminescence, activation; response scale: 0% is enzyme alone, no compound; AID 1631, 2009; Potency, µM (doses to about 57.5 µM), actives largely listed as activators; 0.34% of 260,000 active; Pyruvate kinase PKM (Homo sapiens), P14618; also: nearly all actives have a fitted effect of over 55% in size
Target sequence (P14618 whole entry, looked up, canonical isoform): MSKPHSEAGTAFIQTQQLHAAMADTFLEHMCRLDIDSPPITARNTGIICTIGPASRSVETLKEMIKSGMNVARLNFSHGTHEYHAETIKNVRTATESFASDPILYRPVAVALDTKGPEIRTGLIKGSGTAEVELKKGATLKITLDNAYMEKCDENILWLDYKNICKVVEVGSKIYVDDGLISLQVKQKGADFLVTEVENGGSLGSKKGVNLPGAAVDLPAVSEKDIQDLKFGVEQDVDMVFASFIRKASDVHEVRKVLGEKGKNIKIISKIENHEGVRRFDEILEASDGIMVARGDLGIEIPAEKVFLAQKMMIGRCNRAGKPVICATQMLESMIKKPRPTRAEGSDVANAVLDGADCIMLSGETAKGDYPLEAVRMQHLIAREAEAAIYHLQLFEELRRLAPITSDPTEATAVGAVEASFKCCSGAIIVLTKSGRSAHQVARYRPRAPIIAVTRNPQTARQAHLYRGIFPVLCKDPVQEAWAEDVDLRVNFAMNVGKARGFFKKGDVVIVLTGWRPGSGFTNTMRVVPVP
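Kinase-Glo luminescence reports ATP generated from ADP (0.1 mM) and PEP (0.5 mM) by purified hPK-M2 after 1 h at room temperature, pH 7.2 imidazole buffer; intermediate enzyme activity allows detecting inhibitors and activators.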
a7 integrin act: qHTS for Activators of Integrin-Mediated Alleviation for Muscular Dystrophy; 0.064% of 350,000 active; alpha7betagal myoblasts, beta-gal FDG fluorescence, 48 h; AID 624291, 2012; Potency, µM (highest dose often 38.3 µM), actives largely listed as activators; also: nearly all actives have a fitted effect of over 60% in size
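alpha7betagal+/- myoblasts (passage 13, 250/well) treated 48 h at 37C with compounds at 1:260 dilution of DMSO stock. Lysed, then beta-galactosidase activity read as FDG fluorescence (ex 480/em 540) after 30 min, with pre-read for autofluorescence.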
AT treatment: qHTS Assay for Identifying a Potential Treatment of Ataxia-Telangiectasia; Potency, µM (titrated, usually from 57.5 µM), actives largely listed as activators; 0.19% of 320,000 active; AID 485349, 2010; F2112 A-T fibroblasts, KAP-1 phosphorylation AlphaLISA; neocarzinostatin DNA damage 30 min before lysis; also: nearly all actives have a fitted effect of over 45% in size
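ATM-like activity read as KAP-1 phosphorylation via AlphaLISA donor/acceptor antibody pairs after lysis and 6 hr at 25C. Cells were ATM-null patient fibroblasts (F2112, hTERT), dosed 60 min, then exposed to the DSB inducer NCS for 30 min.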
TCR act: Activators of T cell receptors: qHTS campaign; primary human leukocytes, anti-CD3, IL-2 HTRF, 48 h; AID 504894, 2011; Potency, µM (top dose mostly 9.22 µM), hits mostly activators; 330,000 tested, under 10 active
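Compounds are tested in HTS on primary human leukocytes co-incubated with a-CD3 beads for 48 hr. IL-2 output is measured by time-resolved FRET.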
IL-2 act: qHTS of IL-2 Activators; IL-2 activation reporter assay, cell-based qHTS; stimulated with anti-CD3/CD4/CD28 beads; in transgenic mouse T cells; activation, % (series mostly up to about 46 µM); 0.065% of 360,000 active; in the data active = activation above about 50%; inconclusive = mostly about 30% to 49%
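Readout: EGFP and DsRed signals by fluorescent plate cytometry. Unstimulated transgenic mouse T cells received compound 60 min before antibody-bead stimulation, then incubated 18 h at 37 degrees C.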
Of the large screens only hits and unclear results are named; the others gave an inactive call. Unless noted, calls follow the shape of the dose curve; as a rule, active = well fitted curve in the direction sought with a large enough effect; inconclusive = small, poorly fitted or top-dose-only effect, or another doubt; inactive = no such curve, though single readings can be large; an effect the other way counts as inactive or inconclusive.

COC(=O)c1cnn(-c2ccc(C(=O)Nc3ccc(C(C)=O)cc3)cc2)c1N	none (no result: PKM2 act, a7 integrin act, TCR act, IL-2 act)
Cn1c(=O)n(C)c2cc(S(=O)(=O)Nc3ccccc3)ccc21	PKM2 act 4µM
COc1ccccc1NC(=O)C1=C(C)NC(=O)NC1c1ccccc1[N+](=O)[O-] (configuration not stated)	PKM2 act 25.1µM
O=C(O)c1ccc2c(c1)C(=O)N([C@H](Cc1ccc3ccccc3c1)C(=O)O)C2=O	none (no result: PKM2 act, a7 integrin act, TCR act, IL-2 act)
Cc1cc(NC(=O)CSc2nc3c(cc2C#N)CCC3)no1	PKM2 act 2.5µM
O=C(Nc1ccc(Cl)cc1)[C@@H]1[C@@H]2C(=O)N(c3ccc4ccccc4c3)C(=O)[C@@H]2[C@H]2C=CC=NN21	PKM2 act inconclusive
Cc1ccc(NS(=O)(=O)c2ccc3c(c2)n(C)c(=O)n3C)cc1C	PKM2 act 1.6µM
Cn1c(SCC(=O)c2ccccc2F)nnc1C1CC1	PKM2 act 32µM
COc1cc(Cl)cc(CN2CCC(CCC(=O)NC3CC3)CC2)c1OC	a7 integrin act 7.1µM
CCn1c(SCc2cccc(F)c2)nnc1-c1cccnc1	none
O=C(COC(=O)c1ccccc1Cl)NC1CCCCCC1	a7 integrin act inconclusive (no result: PKM2 act)
COC(=O)/C(=C\c1cc(OC)c(OC)c(OC)c1)c1nc2ccccc2[nH]1	none
Cn1c(N)c(S(=O)(=O)c2ccc(Br)cc2)c2nc3ccccc3nc21	PKM2 act 25µM
COc1cc2c(cc1OC)C1O[C@](c3ccsc3)(C2)Oc2cc(-c3ccccc3)oc(=O)c21	none (no result: a7 integrin act, TCR act, IL-2 act)
C[C@H]1Cc2c(-c3ccccc3)nc3c(c2CO1)CN(S(=O)(=O)c1ccc(C#N)cc1)CC3	none (no result: Tb PFK block, a7 integrin act, AT treatment, TCR act, IL-2 act)
COc1ccccc1CNc1cc(C)ccn1	a7 integrin act 2.5µM
Oc1ccc(COc2cccc3ccccc23)c2cccnc12	none (no result: PKM2 act, a7 integrin act, TCR act, IL-2 act)
Cc1cccn2c(=O)c3cc(C(=O)NC4CCCCC4)n(C)c3nc12	a7 integrin act 14µM (no result: PKM2 act)
Cc1cc(C)c2nc(SCC(=O)Nc3cc(C)on3)c(C#N)cc2c1	PKM2 act 1.1µM
COc1ccc(N2C(=O)[C@@H]3[C@H](C2=O)[C@H]2C=CC=NN2[C@@H]3C(=O)Nc2ccc(Cl)cc2)cc1	PKM2 act 8.91µM
CC1(C)N=C(N)N=C(N)N1c1ccccc1	none
CCCCCCN(C(=O)CCCCCN1C(=O)NC(C2CCCCC2)C(C(=O)OCc2ccccc2)=C1C)C(C(=O)NCCCC)c1ccc(OCC(=O)OC)c(C(=O)OC)c1 (configuration not stated)	none (no result: Tb PFK block, a7 integrin act, AT treatment, TCR act, IL-2 act)
COc1ccc(-n2c(=O)/c(=C\c3cccs3)s/c2=C(/C#N)C(=O)NCCN2CCOCC2)cc1	IL-2 act 137.4
Cc1cccn2c(=O)c3cc(C(=O)NC4CCCC4)n(C)c3nc12	none (no result: PKM2 act)
O=c1c2ccccc2nnn1CSc1nnnn1-c1ccc(O)cc1	PKM2 act 14µM
CCOc1ccc(NC(=O)Cn2nnc(C(=O)NCCc3ccc(OC)c(OC)c3)c2N)cc1	none
CC(=O)c1cccc(NC(=O)CSc2ccc(-c3cccnc3)nn2)c1	none (no result: Tb PFK block, PKM2 act, AT treatment, TCR act)
CCOC(=O)[C@]12CCC=C1N(Cc1cccc3ccccc13)C(=O)[C@H](CC(=O)NCCc1ccccc1OC)C2	none (no result: Tb PFK block, PKM2 act, a7 integrin act, AT treatment, TCR act)
CC(C)c1ccc(NC(=O)CSC(C)c2nc3ccccc3c(=O)[nH]2)cc1 (configuration not stated)	AT treatment 4µM
CN1CCN(c2ccc(-c3cc(O)c4ncccc4c3)cc2)CC1	none (no result: PKM2 act, a7 integrin act, TCR act, IL-2 act)
COc1ccc(CCNC(=O)c2nn(C)c3c2CS(=O)(=O)c2ccccc2-3)cc1OC	a7 integrin act 4.5µM (no result: PKM2 act)
CCOC(=O)N1CCN(CC(=O)N2c3ccccc3Sc3ccccc32)CC1	AT treatment 17.8µM (no result: PKM2 act)
